Assay outcomes as filed in PubChem BioAssay.
The full list was thinned out, with hits kept by preference.
ROS inducer: ROS inducers in U2OS cancer cells, primary screen, cell-based, H2DCF-DA fluorescence; ROS induction (% of piperlongumine), % at 10 µM; 46,000 compounds, 2% hits; U2OS ROS induction; in the data active = ROS induction above about 79%, passing the limit was not always enough; inconclusive = no clear call, values can overlap the other calls;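 note: 0% = DMSO vehicle median and 100% = reference compound median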
NOMO-1 viab: NOMO-1 AML cell viability reduction, primary screen, STK33 inhibitor project, CellTiter-Glo luminescence. inhibition, % (test concentration not listed). NOMO-1 AML viability, 72 h. 37,000 compounds, 7.5% hits; in the data active = inhibition above about 80%; inconclusive = no clear call, values can overlap the other calls
* marks the source's active call; other numbers are inactive results.

`CC(CCC(=O)Nc1ccccc1)C(=O)O` (stereo not drawn) gave ROS inducer -5 and NOMO-1 viab -13.
`C[C@H](CO)N1C[C@H](C)[C@@H](CN(C)Cc2ccc(-c3ccccc3)cc2)Oc2c(NC(=O)Nc3ccc(F)cc3)cccc2C1=O` gave ROS inducer 65 and NOMO-1 viab 36.
`C[C@@H]1CCCCO[C@H](CN(C)Cc2ccc(C(F)(F)F)cc2)[C@@H](C)CN([C@H](C)CO)C(=O)c2cc(NC(=O)NC3CCCCC3)ccc2O1` gave ROS inducer 69 and NOMO-1 viab 94*.
For CCOC(=O)c1ccc(Nc2nnc(CSc3nc(C)cc(C)n3)s2)cc1 the results were ROS inducer 5 and NOMO-1 viab 24.
For C[C@@H]1CN([C@@H](C)CO)C(=O)c2cccc(NC(=O)Nc3ccc(F)cc3)c2O[C@@H]1CN(C)S(=O)(=O)c1ccc(Cl)cc1 the results were ROS inducer -3 and NOMO-1 viab 82*.
`C[C@@H]1CN([C@H](C)CO)C(=O)c2cc(NC(=O)Cc3cn(C)c4ccccc34)ccc2O[C@H]1CN(C)Cc1ccc(Oc2ccccc2)cc1` gave ROS inducer 24 and NOMO-1 viab 34.
Screening CC(Oc1ccc(F)cc1)C(=O)Nc1sc2c(c1C(N)=O)CCCC2 (stereo not drawn) returned NOMO-1 viab 89*.
For COc1ccc(NC(=O)Nc2ccc3c(c2)CC(=O)N([C@H](C)CO)C[C@@H](C)[C@@H](CN(C)Cc2ccc(C(F)(F)F)cc2)O3)cc1 the results were ROS inducer 9 and NOMO-1 viab 90*.
`N#Cc1c(-c2ccco2)cc(-c2cccs2)nc1OCc1ccc(F)cc1` gave ROS inducer 4 and NOMO-1 viab 23.
Screening Cc1ccc(S(=O)(=O)Nc2cccc3c2O[C@@H](CN(C)C(=O)NC2CCCCC2)[C@@H](C)CN([C@@H](C)CO)C3=O)cc1 returned ROS inducer 44 and NOMO-1 viab 27.
COc1ccc(NC(=O)Nc2ccc3c(c2)C(=O)N([C@H](C)CO)C[C@H](C)[C@H](CN(C)Cc2ccc(Oc4ccccc4)cc2)O3)cc1 was read as ROS inducer 20 and NOMO-1 viab 56.
Screening O=C(CCS(=O)(=O)c1nc(-c2ccccc2)cc(C(F)(F)F)n1)Nc1ccc(Cl)cc1Cl returned ROS inducer 101* and NOMO-1 viab 126*.
COc1ccc(C(Nc2ccccn2)c2ccc3ccc(C)nc3c2O)cc1C (stereo not drawn) was read as ROS inducer inconclusive and NOMO-1 viab 59.
Screening CC(C)(C)C1=NN(c2nc3ccc(Cl)cc3s2)C(=O)C1 returned ROS inducer -12.
Screening CCOc1ccccc1NC(=O)CSc1nc2sc(C)c(C)c2c(=O)n1-c1ccccc1 returned ROS inducer 16 and NOMO-1 viab 19.
For COC(=O)c1cc(NC(=O)CSc2nc(C)cc(C)n2)cc(C(=O)OC)c1 the results were ROS inducer -8 and NOMO-1 viab 114*.
Screening C[C@@H]1CN([C@@H](C)CO)C(=O)c2cccc(NC(=O)Nc3ccc(C(F)(F)F)cc3)c2O[C@@H]1CN(C)Cc1ccc(-c2ccccc2)cc1 returned ROS inducer 52 and NOMO-1 viab 125*.
`CC(C(=O)Nc1cccc2cccnc12)N1C(=O)c2ccccc2C1=O` (stereo not drawn) gave ROS inducer -20 and NOMO-1 viab -4.
For CCN(CC(=O)Nc1ccc2c(c1)OCCO2)S(=O)(=O)c1ccc(Cl)cc1 the results were ROS inducer 0 and NOMO-1 viab 22.
`C[C@H]1CN([C@@H](C)CO)C(=O)Cc2cc(NC(=O)Nc3ccccc3)ccc2O[C@@H]1CN(C)C(=O)Nc1ccccc1` gave ROS inducer -8 and NOMO-1 viab 2.
`C[C@@H]1CN([C@H](C)CO)C(=O)c2cc(NC(=O)Nc3cccc4ccccc34)ccc2O[C@@H]1CN(C)C(=O)Nc1ccc(C(F)(F)F)cc1` gave ROS inducer -7 and NOMO-1 viab 22.
`COCCOC(=O)N1C(=O)[C@@]2(c3cc(C#CC4=CCCCC4)ccc31)[C@H](C(N)=O)[C@H]1C(=O)O[C@H](c3ccccc3)[C@H](c3ccccc3)N1[C@@H]2c1ccc(O)cc1` gave ROS inducer 6.
C[C@@H]1CN([C@@H](C)CO)C(=O)c2cc(NC(=O)Cc3cn(C)c4ccccc34)ccc2O[C@H]1CN(C)Cc1ccc(C(F)(F)F)cc1 was read as ROS inducer 22 and NOMO-1 viab 91*.
Screening CC1Oc2c3c(c4c(-c5ccccc5)cc(=O)oc4c2C(=O)C1C)OC(C)(C)C=C3 (stereo not drawn) returned ROS inducer 114*.
`O=C1/C(=C/c2ccccn2)CC/C1=C\c1ccccn1` gave ROS inducer 56 and NOMO-1 viab 135*.
For CCOC(=O)Cn1c(-c2cccnc2)nc(-c2ccccc2)c1-c1ccccc1 the results were ROS inducer 74 and NOMO-1 viab 115*.
O=C1CC2(CCCC2)C(=O)N1C1CCN(c2ncc(C(F)(F)F)cc2Cl)CC1 was read as ROS inducer 12.
`C[C@H](CO)N1C[C@H](C)[C@@H](CN(C)Cc2ccc(Oc3ccccc3)cc2)Oc2ccc(NC(=O)Nc3ccccc3)cc2C1=O` gave ROS inducer 60 and NOMO-1 viab inconclusive.
CC1=C2CCC(C(=O)O)=CC2C(C(C)C)CC1 (stereo not drawn) was read as ROS inducer -7 and NOMO-1 viab -1.
COc1ccc(S(=O)(=O)N(C)C[C@H]2Oc3c(NS(=O)(=O)c4ccccc4)cccc3C(=O)N([C@@H](C)CO)C[C@@H]2C)cc1 was read as ROS inducer 61 and NOMO-1 viab 2.
